Results reported in PubChem BioAssay (NCI).
Compounds without any hit were thinned out: in the full panel of roughly 79,000, 15% have a hit. Rule as the data show it: active = growth inhibition above about 70%; inactive = the rest.

Experiments:
[1] = NCI Yeast Anticancer Drug Screen. Data for the rad50 strain (AID 155);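 also: 0% = growth of vehicle-only cultures of the same strain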; conditions: S. cerevisiae rad50 strain growth inhibition; at 50.0 µM; stronger effect = higher value
Method in brief: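 Genetically altered yeast (DNA repair pathway); compound treatment; growth inhibition vs vehicle ctrl.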

[2] = NCI Yeast Anticancer Drug Screen. Data for the mec2-1 strain (AID 157); conditions: S. cerevisiae mec2-1 strain, at 50.0 µM, stronger effect = higher value
Method in brief: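 Vehicle-treated cultures served as reference for growth inhibition of compound-exposed mec2-1 yeast.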

[3] = NCI Yeast Anticancer Drug Screen. Data for the sgs1 mgt1 strain (AID 161);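 also: 0% = growth of cultures given vehicle only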; conditions: S. cerevisiae sgs1 mgt1 strain, at 50.0 µM, stronger effect = higher value
Method in brief: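 Test agents were incubated with a DNA-repair-mutant yeast strain. Growth was then read and compared against vehicle-treated controls.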

[4] = NCI Yeast Anticancer Drug Screen. Data for the cln2 rad14 strain (AID 165);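 also: 0% = growth equal to vehicle treated cultures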; conditions: S. cerevisiae cln2 rad14 strain, at 50.0 µM, stronger effect = higher value
Method in brief: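 Each compound was tested on cln2 rad14 yeast. Inhibition of growth was calculated against vehicle-exposed controls.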

[5] = NCI Yeast Anticancer Drug Screen. Data for the bub3 strain (AID 167); conditions: S. cerevisiae bub3 mutant strain, at 50.0 µM, stronger effect = higher value
Method in brief: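 Yeast carrying a defined mutation is treated with each compound, and growth is compared with that of vehicle-exposed cells to give inhibition.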

[6] = NCI Yeast Anticancer Drug Screen. Data for the mlh1 rad18 strain (AID 175); conditions: S. cerevisiae mlh1 rad18 strain growth inhibition; at 50.0 µM; stronger effect = higher value
Method in brief: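 Vehicle-treated cultures served as the reference for growth inhibition in a yeast strain carrying DNA damage repair alterations exposed to each compound.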

Measured: growth inhibition

CSc1nc(NC2OCC(O)C(O)C2O)c(Br)c(=O)n1C (stereo not given)
inactive: [1] 9.05% | [2] 15.8% | [3] -0.75% | [4] 1.95% | [5] 6.3% | [6] 36%

C[CH2][Sn]([CH2]C)([O]C(=O)c1cccc(F)c1)[O][Sn]([CH2]C)([CH2]C)[O]C(=O)c1cccc(F)c1
inactive: [1] 31.4% | [2] 3.3% | [3] 5.85% | [4] 16.4% | [5] 13.6% | [6] 0.45%

O=c1[nH]n(CCc2ccccc2CCl)c2ccc([N+](=O)[O-])cc12
inactive: [1] 26% | [2] 14.6% | [3] 16.4% | [4] 9.45% | [5] 38.7% | [6] -10.6%

Nc1cc2[nH]cnc2c(=O)[nH]1
inactive: [1] 27.4% | [2] 21.9% | [3] 32.4% | [4] 21.8% | [5] 7.9% | [6] 30.1%

O=c1[nH]c(=O)c2[nH]cnc2[nH]1
inactive: [1] 8.05% | [2] -6% | [3] 5.9% | [4] 2.55% | [5] 9.9% | [6] 9.75%

Nc1ccc2c(=O)[nH][nH]c2c1
inactive: [1] -26.6% | [2] -40.5% | [3] -25% | [4] 10.8% | [5] -25.2% | [6] -9.2%

CCOC(=O)C(=[N+]=[N-])C(=O)CN1C(=O)C2CC(C)=C(C)CC2C1O (stereo not given)
inactive: [1] -18.8% | [2] 1.15% | [3] -4.45% | [4] 1.85% | [5] -10.8% | [6] 16.9%

Cc1ccc(S(=O)OCC23CC4CC(CC(C4)C2)C3)cc1 (stereo not given)
inactive: [1] 17.5% | [2] 1.6% | [3] -1.05% | [4] 17.5% | [5] -5.55% | [6] -30.6%

Cc1cccc(NC(C(=O)O)c2ccccc2)c1 (stereo not given)
inactive: [1] -13.8% | [2] 8.8% | [3] -12.8% | [4] -65.2% | [5] 26.1% | [6] 5.45%

CC(=O)[C@@]1(c2ccccc2)N(C(=O)c2ccccc2)[C@@]1(C)C(=O)c1ccccc1
inactive: [1] 22.1% | [2] 2.25% | [3] 14.4% | [4] 53.1% | [5] 3.85% | [6] -0.75%

COc1c2occc2c(Br)c2ccc(=O)oc12
inactive: [1] 13% | [2] 0.35% | [3] 19.4% | [4] 7.45% | [5] 51.8% | [6] 8.6%

CCCc1c(O)ccc(C)c1C
inactive: [1] 14.6% | [2] 2.5% | [3] 1.1% | [4] -36.2% | [5] -7.35% | [6] 32.4%

CS(=O)(=O)Nc1ccc2ccccc2c1
inactive: [1] -33.8% | [2] 18.8% | [3] -22.5% | [4] 5.1% | [5] -3.05% | [6] -3.7%

CC(C)NCCC(O)c1cc2ccccc2o1 (stereo not given)
inactive: [1] -12.8% | [2] -4% | [3] -17.6% | [4] -7.1% | [5] -35.5% | [6] 5.15%

OCC(O)c1ccc(Cl)cc1 (stereo not given)
inactive: [1] -23% | [2] -17.6% | [3] -14.8% | [4] -14% | [5] -15.8% | [6] -0.3%

N#CC12CCC(CC1)CC2Cl (stereo not given)
inactive: [1] -15.7% | [2] 8.45% | [3] 0.95% | [4] 4.4% | [5] 1.5% | [6] -12.7%

C=CCNC(=S)/N=C/c1c(O)c2ccccc2oc1=O
inactive: [1] -33.5% | [2] -29.6% | [3] -43% | [4] -33.6% | [5] -53% | [6] -46.9%

NCCS/C=C/C(=O)Oc1ccc(Br)cc1
inactive: [1] 35.5% | [2] 0.85% | [3] 12.1% | [4] -1.3% | [5] -9.9% | [6] 53.9%

O=C(N=Nc1c(O)[nH]c2ccc(Br)cc12)c1ccco1
inactive: [1] 24.2% | [2] 28.8% | [3] 43.2% | [4] 14.7% | [5] 43.2% | [6] 43%

CNNC1=NS(=O)(=O)c2cc(C(=O)OC)c(Cl)cc2S1
inactive: [1] 8.75% | [2] -2.25% | [3] -9.9% | [4] 0.5% | [5] -6% | [6] 8.25%

O=C1CCC2CCc3cccc1c32 (stereo not given)
inactive: [1] 0.15% | [2] -7.75% | [3] -12.3% | [4] -19.4% | [5] -18.6% | [6] 3.05%

Clc1ccc(CSc2cnnc(SCc3ccc(Cl)cc3Cl)c2SCc2ccc(Cl)cc2Cl)c(Cl)c1
inactive: [1] 5.9% | [2] 5.9% | [3] 8.05% | [4] 2.25% | [5] -5.15% | [6] -6.6%

CCCCCC/C(C=O)=C\c1ccccc1
inactive: [1] 31.8% | [2] 17.6% | [3] 26.6% | [4] 16.4% | [5] -4.6% | [6] 20.4%

CC(=O)Oc1c(C)cc2c(c1C)C(C)CN2C(C)=O (stereo not given)
inactive: [1] 3.95% | [2] -33.8% | [3] -24.6% | [4] -18.9% | [5] -22.4% | [6] -10.6%

CC(=O)N(CN1C(=O)CCC1C(=O)O)c1cccc(O)c1 (stereo not given)
inactive: [1] 8.45% | [2] 9% | [3] -10.2% | [4] -5.7% | [5] -12.7% | [6] -66.7%

COc1ccc(-c2cc(C)cc(O)c2)c(OC)c1OC
inactive: [1] 7.5% | [2] 6.2% | [3] 21.4% | [4] -8.2% | [5] -9.3% | [6] -11.3%

CN(CCO)c1nc(N)cc(=O)[nH]1
inactive: [1] -17.7% | [2] 12.5% | [3] -10.9% | [4] 4.5% | [5] -10.9% | [6] -8.45%

CCCCCCCC/C=C\CCCCCCC(F)C(=O)O (stereo not given)
inactive: [1] 25.4% | [2] 4.55% | [3] 16.2% | [4] 6.1% | [5] -11.8% | [6] -43%

CCOC(=O)C(C)C(=O)OCC
inactive: [1] 51.2% | [2] -17.9% | [3] 2.55% | [4] -3.6% | [5] 2.3% | [6] 34.5%

CCCCCC(C)(O)CCCCC
inactive: [1] 0.15% | [2] 1.75% | [3] 1.7% | [4] 11.7% | [5] 18.3% | [6] 12%

COc1cccc2c1ccc1nonc12
inactive: [1] 0.05% | [2] -4.1% | [3] -2.25% | [4] -50% | [5] -19.1% | [6] 2.2%

CCOC(=O)NCCNC(=O)OCC
inactive: [1] 8.8% | [2] 0.3% | [3] 1.45% | [4] 6.65% | [5] -11.7% | [6] 3.6%

COc1ccc(I)cc1
inactive: [1] -1.85% | [2] -15.8% | [3] 3.65% | [4] -2.2% | [5] -3.5% | [6] 2.35%

C[N+](C)(C)c1cc2c(nn1)Nc1ccccc1S2
inactive: [1] 17.4% | [2] 3.8% | [3] -2.75% | [4] 14.7% | [5] -17.8% | [6] 8.35%

NC(=O)CC(N)=O
inactive: [1] 6.1% | [2] -5.1% | [3] -2.35% | [4] 9.4% | [5] 1.25% | [6] 4.6%

CC1=C(C#N)C(=O)OC1(C)C1CCCC(=O)C1 (stereo not given)
inactive: [1] -24.8% | [2] -1.45% | [3] -11.3% | [4] -2.7% | [5] 1.95% | [6] -3.75%

CC(=O)N1C(Nc2ccccc2)CCN1c1ccccc1 (stereo not given)
inactive: [1] -24.2% | [2] -31.5% | [3] -14.1% | [4] 10.9% | [5] 2.05% | [6] -8.35%

c1ccc(CCOC(c2ccccc2)(c2ccccc2)c2ccccc2)cc1
inactive: [1] -11.2% | [2] -9.25% | [3] 0.3% | [4] -61.6% | [5] -10.4% | [6] -26.2%

c1ccc(CC(c2cccc3ccccc23)N2CCOCC2)cc1 (stereo not given)
inactive: [1] 22.2% | [2] 23.9% | [3] 39.7% | [4] -7.55% | [5] 30% | [6] 23.2%

Cc1cccc(Cl)c1O
inactive: [1] 29.8% | [2] -7.1% | [3] 23.6% | [4] -23.8% | [5] -7.75% | [6] 18.2%
